D2 ag-1 – agonists of human D2 dopamine receptor | HEK293 T-REx D2 cells, calcium flux agonist mode | activation, % at 2 µM | 0.53% of 340,000 active | AID 485358;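 active = activation over 3 SD above normal in the single-dose calcium agonist read, cut at about 30% in these data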
Target sequence (P14416 whole entry, looked up): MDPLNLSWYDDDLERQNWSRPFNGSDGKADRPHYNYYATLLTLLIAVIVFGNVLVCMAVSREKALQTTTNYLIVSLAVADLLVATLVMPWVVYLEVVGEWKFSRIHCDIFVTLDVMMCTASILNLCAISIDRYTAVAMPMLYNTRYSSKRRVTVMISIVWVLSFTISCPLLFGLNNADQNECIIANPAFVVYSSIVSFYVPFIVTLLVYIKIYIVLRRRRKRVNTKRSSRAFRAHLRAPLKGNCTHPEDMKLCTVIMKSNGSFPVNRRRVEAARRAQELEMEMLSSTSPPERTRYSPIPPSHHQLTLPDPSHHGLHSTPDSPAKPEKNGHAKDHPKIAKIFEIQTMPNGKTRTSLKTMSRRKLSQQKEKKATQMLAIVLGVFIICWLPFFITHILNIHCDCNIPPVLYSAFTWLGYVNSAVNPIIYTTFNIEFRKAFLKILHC
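Agonism scored from kinetic calcium signal (1 read/sec, 180 s) following compound pin transfer, after a 10 s baseline. Cells: HEK293 Trex line expressing inducible D2 receptor coupled to calcium, dye-loaded after overnight culture at 30 C.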
D2 PAM-1 – human D2 receptor positive allosteric modulation; DiscoveRx D2 beta-arrestin cells, luminescence, 90 min; 100% = 57 uM dopamine signal; P14416; 0.23% of 360,000 active; potentiation, % (no concentration beside the values); AID 624464; in the data active = potentiation above about 50%; inconclusive = mostly about 30% to 49%
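PathHunter D2 cells, attached overnight at 37 deg C, received compound in DMSO plus dopamine at EC20 (50 nM final) for 90 min at 37 deg C. Beta-arrestin recruitment was read as luminescence after 1 h with detection reagent at ambient temperature.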
D2 ag-2 – agonists of human D2 dopamine receptor (beta-arrestin). DiscoveRx PathHunter D2 beta-arrestin, luminescence, 90 min; 100% = 57 uM dopamine signal. 0.084% of 360,000 active. activation, % (concentration not given with the values). P14416. AID 624465; in the data active = activation above about 40%; inconclusive = between about 15% and that limit
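DiscoveRx PathHunter D2 beta-arrestin cells (2,100/well) attached overnight, then compound-stimulated 90 min at 37 C in HBSS/10 mM HEPES/0.1% Tween-20 buffer; beta-galactosidase complementation read by luminescence after 1 h at ambient temperature. Dopamine 57 uM final (EC100) as control.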
D2 PAM-2 – positively modulates the human D2 dopamine receptor allosterically; P14416; HEK293 T-REx D2, calcium flux, EC20 dopamine potentiation; potentiation, % at 10 µM; 0.34% of 340,000 active;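 active = potentiation over 3 SD above the plate norm, cut at about 30% in these data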
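Tetracycline-induced Hek293 Trex D2 cells, force-coupled to calcium, loaded with no-wash calcium dye. Compound added with 180 s kinetic read for agonism, then EC20 dopamine and a further 180 s read for potentiation.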
D2 antag – antagonists of human D2 dopamine receptor; HEK293 TREx D2 cells, calcium flux, dopamine EC80; 2% of 340,000 active; AID 485344; inhibition, % at 10 µM; P14416; in the data active = inhibition above about 30%; inactive = below that, where a call was filed
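Tetracycline-induced HEK293 T-REx cells expressing D2 force-coupled to calcium signalling were dye-loaded, exposed to compound for 180 s, then challenged with an EC80 of dopamine; calcium flux was followed kinetically for a further 180 s.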
Numbers stand for hits; - = inactive; ? = inconclusive; . = not tested or not shown. Only some compounds are listed: those with a hit (about 2.4% of all), similar ones and a draw of the others.

SMILES | D2 ag-1 | D2 PAM-1 | D2 ag-2 | D2 PAM-2 | D2 antag
O=c1c(/C=C(\O)c2ccc(F)cc2)nc2ccccc2n1-c1ccccc1 | 44.0 | - | - | - | -
O=S(=O)(Nc1ccc(-c2ccc(N3CCCC3)nn2)cc1)c1ccccc1Cl | - | . | . | - | .
COc1ccc(NC(=O)CC2C(=O)N(c3ccc(F)cc3)C(=O)N2Cc2cccnc2)cc1 (stereo not drawn) | - | . | . | - | .
Cc1ccc(S(=O)(=O)Nc2ccc(Cl)cc2)cc1NC(=O)c1cc2c(s1)CCCC2 | - | 72 | - | - | -
Cn1c(=O)c2c(SCC(=O)NCC3CCCO3)nc(-c3cccc(F)c3)nc2n(C)c1=O (stereo not drawn) | - | . | . | - | .
O=C(Nc1ccon1)Nc1ccc(F)cc1F | - | - | - | - | 31
CCOC(=O)c1c(NC(=O)OC)sc(C(=O)N(C)C)c1C | - | - | - | - | 69.4
COc1ccc(C(=O)Nc2cccc(OC(=O)c3ccco3)c2)cc1 | - | - | - | - | -
N/C(=N\OC(=O)c1ccc(Br)cc1)c1ccncc1 | - | 52 | 42 | - | -
CCN1CCN(CCOc2ccccc2-c2ccccc2)CC1 | - | - | - | - | 87
Cc1ccc(C(=O)O/N=C(\N)Cc2cccs2)cc1[N+](=O)[O-] | - | - | ? | - | -
COc1ccc(-c2cc(C(F)(F)F)nc(N3CCN(C)CC3)n2)cc1 | - | - | - | - | 39.3
Cc1nn(Cc2ccc(F)cc2)c2sc(C(=O)Nc3nccs3)cc12 | - | ? | ? | - | -
CCOC(=O)CCn1cnc2onc(-c3cc(OC)ccc3Cl)c2c1=O | - | . | . | - | .
Cc1ccc(-c2c(C(=O)N3CCOCC3)oc(=O)c3ccccc23)cc1 | - | - | - | - | -
COC(=O)C1CCN(C(=O)c2sc3nc(-c4ccc(F)cc4)cn3c2C)CC1 | - | - | - | 30.5 | -
Cc1cc(C)n(-c2nc(C)c(C)c(=O)n2CC(=O)Nc2ccc(OC(F)(F)F)cc2)n1 | . | . | . | - | .
Cn1cccc1CNCc1ccccc1Cl | 50.3 | - | - | - | -
COc1ccc(CCNC(=O)CS(=O)(=O)Cc2nc(-c3cccc(Cl)c3)oc2C)cc1OC | - | . | . | - | .
O=C(Cc1cnn(-c2ccccc2)c1)c1ccc(O)c(O)c1O | - | 110 | ? | - | -
COc1cc(/C=C2\SC(=Nc3ccc(Cl)c(C(=O)O)c3)NC2=O)c(Br)c(Br)c1O | 87.0 | - | - | - | 37.0
O=C(NCCN1CCc2ccccc2C1)C1CC(=O)N(C2CCCC2)C1 (stereo not drawn) | - | - | - | - | 33
O=C(Cn1nc(Cc2ccncc2)c2ccccc2c1=O)Nc1cccc(C(F)(F)F)c1 | - | . | . | - | .
COc1ccc(OC)c(N2C(=O)CC(Cc3ccc(C)cc3)C2=O)c1 (stereo not drawn) | - | - | - | 35 | -
O=c1c2sc3ccccc3c2n(Cc2cccc(F)c2)c(=O)n1CCc1ccccc1 | - | . | . | - | .
SMILES | D2 ag-1 | D2 PAM-1 | D2 ag-2 | D2 PAM-2 | D2 antag
CC1CCN(S(=O)(=O)c2cc(C(=O)NCc3ccccc3)n(C)c2)CC1 | - | . | . | - | .
Cc1ccc(NC(=O)CS(=O)CC(=O)N(CC(=O)NC2CCCC2)c2cccc(C)c2C)cc1 (stereo not drawn) | - | - | - | - | 55.4
CN(C)c1ccc(C(CNC(=O)c2cccc(C(F)(F)F)c2)N2CCCC2)cc1 (stereo not drawn) | - | . | . | - | .
CCC(O)c1cc2c(cc1NC(=O)c1ccccc1F)OCCO2 (stereo not drawn) | - | . | . | - | .
CC(C)OC(=O)c1cc2c(ccn2C)n1CC(=O)N1CCC(Cc2ccccc2)CC1 | - | - | - | 105 | -
Cc1cc2ncn(C3CC(=O)N(Cc4ccccc4)C3=O)c2cc1C (stereo not drawn) | - | - | - | 39.4 | -
OC(CN1CCN(c2ccccc2F)CC1)c1ccc(F)cc1 (stereo not drawn) | - | - | - | - | -
Cc1cccc(CSCCNC(=O)CSCc2ccc([N+](=O)[O-])cc2)c1 | - | - | - | - | -
COc1ccc(C(CC(=O)O)NC(=O)C2CCCCC2)cc1 (stereo not drawn) | - | - | - | - | -
Cc1ccc(C)c(CSc2nc3ncccc3[nH]2)c1 | - | . | . | - | .
CC(C)=CCN1CCN(Cc2c[nH]c3ccccc23)CC1CCO (stereo not drawn) | - | - | - | - | 47

Source: PubChem BioAssay
